The results in this text go back to the supplement of paper PMC13380429.

The subject of test [1] is Vero E6 infected with SARS-CoV-2. Kind of test: morphology score (similarity to uninfected cells); higher = more like uninfected cells. The settings on record: 24 h.
For test [2] the test system is unchanged. In words: SARS-CoV-2 infection rate relative to infected DMSO; higher = more infection, active = 60 or less. To be noted: 24 h.

In turn, `O=C(C[S+]([O-])C(c1ccccc1)c1ccccc1)NO` (stereo not drawn) [adrafinil] (10 µM) displayed a morphology score in test [1] of 0.2. Also, the SARS-CoV-2 infection rate in test [2] was 100% (inactive).
In test [1], `COc1ccc2cc1Oc1cc3c(cc1OC)CC[N+](C)(C)[C@H]3Cc1ccc(cc1)Oc1c(OC)c(OC)cc3c1[C@@H](C2)[N+](C)(C)CC3` [metocurine] (10 µM) registered a morphology score of 0.103. In addition, the SARS-CoV-2 infection rate in test [2] is 104% (inactive).
For `COc1ccc(CCN(C)CCCN2CCc3cc(OC)c(OC)cc3CC2=O)cc1OC` [zatebradine] (10 µM), the morphology score in test [1] is -0.00282. Further, the SARS-CoV-2 infection rate in test [2] was 112% (inactive).
For `Cc1cccc(Nc2nc(-c3ccncc3)cs2)c1` (0.833333 µM), the morphology score in test [1] is 0.455. The SARS-CoV-2 infection rate in test [2] is 61% (inactive).
As for `C[C@H](Oc1cc(-c2cnn(C3CCNCC3)c2)cnc1N)c1c(Cl)ccc(F)c1Cl` [crizotinib-(S)] (10 µM), the morphology score in test [1] was found to be 0.602. Also, the SARS-CoV-2 infection rate in test [2] was 23% (active).
In the same order, the values of `CCCN(CCC)[C@H]1CCc2cccc(O)c2C1` [8-hydroxy-DPAT] (10 µM) are 0.0607 and 98.5% (inactive).
Take `O=C1Nc2ccccc2C2(CCN(CCc3ccc(C(F)(F)F)cc3)CC2)O1` (10 µM): the morphology score in test [1] is -0.158. The SARS-CoV-2 infection rate in test [2] was 106% (inactive).
Taken in the same sequence, the figures for `CS(=O)(=O)CCNCc1ccc(-c2ccc3ncnc(Nc4ccc(OCc5cccc(F)c5)c(Cl)c4)c3c2)o1` [lapatinib] (10 µM) were -0.279 and 111% (inactive).
In test [1], `COC(=O)N[C@H](C(=O)N1CC2(CC2)C[C@H]1c1nc(-c2ccc3c(c2)C(F)(F)c2cc(-c4ccc5[nH]c([C@@H]6[C@H]7CC[C@H](C7)N6C(=O)[C@@H](NC(=O)OC)C(C)C)nc5c4)ccc2-3)c[nH]1)C(C)C` [ledipasvir] (10 µM) yielded a morphology score of 0.191. Also, the SARS-CoV-2 infection rate in test [2] was 99.5% (inactive).
On to `CN(NC(=O)CC(=O)NN(C)C(=S)c1ccccc1)C(=S)c1ccccc1` [elesclomol] (10 µM), for which the morphology score in test [1] is 0.879. Also, the SARS-CoV-2 infection rate in test [2] is 19.5% (active).
Consider `O=C1c2c(O)cccc2Cc2cccc(O)c21` [anthralin] (10 µM), for which the morphology score in test [1] is -0.0665. Moreover, the SARS-CoV-2 infection rate in test [2] is 94% (inactive).
`COc1cc(N2CCN(C)CC2)ccc1Nc1nccc(-c2cn(C)c3cnccc23)n1` (0.833333 µM) yielded a morphology score in test [1] of 0.377. In addition, the SARS-CoV-2 infection rate in test [2] was 100% (inactive).
`Nc1c2ccccc2nc2ccccc12` [9-aminoacridine] (0.833333 µM) showed a morphology score in test [1] of 0.102. Also, the SARS-CoV-2 infection rate in test [2] was 106% (inactive).
Taken in the same sequence, the figures for `CC(C)(F)C[C@H](N[C@@H](c1ccc(-c2ccc(S(C)(=O)=O)cc2)cc1)C(F)(F)F)C(=O)NC1(C#N)CC1` [odanacatib] (10 µM) were 0.161 and 96.5% (inactive).
`CNc1cc(OC)c(C(=O)NC2CCN(Cc3ccccc3)C2C)cc1Cl` (stereo not drawn) [nemonapride] (10 µM) showed a morphology score in test [1] of 0.642. Besides, the SARS-CoV-2 infection rate in test [2] was 36.5% (active).
On to `C[C@@H]1CN(c2c(F)c(F)c3c(=O)c(C(=O)O)cn(C4CC4)c3c2F)C[C@H](C)N1` [orbifloxacin] (10 µM), for which, in test [1], the morphology score was 0.149. In addition, in test [2], the SARS-CoV-2 infection rate was 96.5% (inactive).
Turning to `NCC1(CC(=O)O)CCCCC1` [gabapentin] (10 µM), the morphology score in test [1] was -0.108. Besides, the SARS-CoV-2 infection rate in test [2] was 109% (inactive).
Regarding `CC(C)c1ccc(NC(=O)c2cccs2)c(-c2nc3ccccc3[nH]c2=O)c1` (10 µM), the morphology score in test [1] is 0.23. Further, the SARS-CoV-2 infection rate in test [2] was 83% (inactive).
On to `CC1(CN2CCC(n3c(=O)[nH]c4ccccc43)CC2)OCc2ccccc2-n2cccc21` (stereo not drawn) [zaldaride] (10 µM), for which the morphology score in test [1] is -0.152. Moreover, in test [2], the SARS-CoV-2 infection rate is 112% (inactive).
Molecule `CC(C)[C@](O)(c1ccc2cc(OC(F)F)c(OC(F)F)cc2c1)c1c[nH]nn1` (10 µM) showed a morphology score in test [1] of 0.165. Also, the SARS-CoV-2 infection rate in test [2] is 102% (inactive).
In test [1], `CCCn1c(=O)c2nc(-c3ccccc3)[nH]c2n(CCC)c1=O` [1,3-dipropyl-8-phenylxanthine] (10 µM) yielded a morphology score of 0.102. Besides, the SARS-CoV-2 infection rate in test [2] is 104% (inactive).
As to `CC1(C)CCC(C)(C)c2cc(Cn3cccn3)c(/C=C/c3ccc(C(=O)O)cc3)cc21` [palovarotene] (10 µM), the morphology score in test [1] was -0.127. For the same molecule, the SARS-CoV-2 infection rate in test [2] is 108% (inactive).
For the molecule `Clc1ccc2c(c1)CCc1cccnc1C2=C1CCNCC1` [desloratadine] (10 µM), the morphology score in test [1] was found to be 0.351. Further, in test [2], the SARS-CoV-2 infection rate was 76% (inactive).
Consider `COc1cc(N2CCOCC2)ccc1Nc1ncc(Cl)c(Nc2ccccc2NS(C)(=O)=O)n1` (10 µM), for which, in test [1], the morphology score is -0.034. Moreover, in test [2], the SARS-CoV-2 infection rate was 103% (inactive).
In the same order, the values of `N#C[C@H](O[C@@H]1O[C@H](CO[C@@H]2O[C@H](CO)[C@@H](O)[C@H](O)[C@H]2O)[C@@H](O)[C@H](O)[C@H]1O)c1ccccc1` [amygdalin] (10 µM) are 0.155 and 106% (inactive).
For the molecule `CNCCN(C)Cc1c[nH]nc1-c1ccc(O[C@H]2C[C@H](OCCC3CCOCC3)C2)cc1` (10 µM), the morphology score in test [1] was -0.0509. In test [2], the SARS-CoV-2 infection rate is 108% (inactive).
Taken in the same sequence, the figures for `C[C@H]1CCC/C=C/[C@@H]2C[C@H](O)C[C@H]2[C@H](O)/C=C/C(=O)O1` [brefeldin-A] (0.833333 µM) were 0.0397 and 107% (inactive).
Taken in the same sequence, the figures for `CC(C)N(C[C@H]1O[C@@H](n2cnc3c(N)ncnc32)[C@H](O)[C@@H]1O)[C@H]1C[C@@H](CCc2nc3cc(C(C)(C)C)ccc3[nH]2)C1` (10 µM) were 0.122 and 110% (inactive).
As for `CC(CCc1ccc(O)cc1)NCCc1ccc(O)c(O)c1` (stereo not drawn) [dobutamine] (10 µM), in test [1], the morphology score is -0.179. The SARS-CoV-2 infection rate in test [2] was 113% (inactive).
In the case of `CC(C)(C)C#Cc1cc(N(C(=O)[C@H]2CC[C@H](C)CC2)[C@H]2CC[C@@H](O)CC2)c(C(=O)O)s1` (10 µM), in test [1], the morphology score is -0.117. The SARS-CoV-2 infection rate in test [2] was 107% (inactive).
Taken in the same sequence, the figures for `C[C@@](Cc1ccc(O)c(O)c1)(NN)C(=O)O` [carbidopa] (10 µM) were -0.0523 and 100% (inactive).
Regarding `CC(=O)NC1CCSC1=O` (stereo not drawn) [citiolone] (10 µM), in test [1], the morphology score was -0.0164. Further, in test [2], the SARS-CoV-2 infection rate is 107% (inactive).
Regarding `Cc1ccc(-c2cn3c4c(sc3n2)CCCC4)cc1` [pifithrin-cyclic] (10 µM), in test [1], the morphology score is -0.115. Moreover, in test [2], the SARS-CoV-2 infection rate was 106% (inactive).
In test [1], `Cc1onc(-c2c(Cl)cccc2Cl)c1C(=O)N[C@@H]1C(=O)N2[C@@H]1SC(C)(C)[C@@H]2C(=O)O` [dicloxacillin] (10 µM) displayed a morphology score of 0.0315. Further, the SARS-CoV-2 infection rate in test [2] was 115% (inactive).
Consider `CCNC(=O)[C@@H]1CCCN1C(=O)[C@H](CCCNC(=N)N)NC(=O)[C@H](CC(C)C)NC(=O)[C@@H](C)NC(=O)[C@H](Cc1ccc(O)cc1)NC(=O)[C@H](CO)NC(=O)[C@H](Cc1c[nH]c2ccccc12)NC(=O)[C@H](Cc1cnc[nH]1)NC(=O)[C@@H]1CCC(=O)N1` [alarelin] (10 µM), for which the morphology score in test [1] was -0.246. For the same molecule, in test [2], the SARS-CoV-2 infection rate was 114% (inactive).
Turning to `CCOC(=O)OC(C)OC(=O)[C@@H]1N2C(=O)[C@@H](NC(=O)[C@H](N)c3ccccc3)[C@H]2SC1(C)C` (stereo partly drawn) [bacampicillin] (10 µM), the morphology score in test [1] is -0.0144. In addition, the SARS-CoV-2 infection rate in test [2] was 114% (inactive).
For the molecule `C[C@@H](O)[C@H]1C(=O)N2C(C(=O)O)=C([C@H]3CCCO3)S[C@H]12` [faropenem] (10 µM), the morphology score in test [1] was 0.121. Moreover, in test [2], the SARS-CoV-2 infection rate was 92.5% (inactive).
In the case of `CCCCOC(=O)c1ccccc1Nc1cccc(C(F)(F)F)c1` [ufenamate] (10 µM), the morphology score in test [1] turned out to be 0.129. For the same molecule, the SARS-CoV-2 infection rate in test [2] was 100% (inactive).
Consider `N=C1CCCN1Cc1[nH]c(=O)[nH]c(=O)c1Cl` [tipiracil] (10 µM), for which the morphology score in test [1] is -0.0802. Also, the SARS-CoV-2 infection rate in test [2] was 106% (inactive).
For `C[C@H](NC[C@H](O)CP(=O)(O)Cc1ccccc1)c1ccc(Cl)c(Cl)c1` (10 µM), the morphology score in test [1] was 0.127. Further, the SARS-CoV-2 infection rate in test [2] was 106% (inactive).
Regarding `CCCOCCn1c(=O)c(N2CCN(CCO)CC2)nc2cnc(-c3ccc(OC)nc3)cc21` (10 µM), in test [1], the morphology score is -0.0795. Besides, the SARS-CoV-2 infection rate in test [2] is 116% (inactive).
Molecule `CC[C@H](C)[C@H](N)C(=O)O` [isoleucine] (10 µM) gave a morphology score in test [1] of 0.202. Moreover, in test [2], the SARS-CoV-2 infection rate is 106% (inactive).
In turn, `O=C(/C=C/c1c(C(=O)O)[nH]c2cc(Cl)cc(Cl)c12)Nc1ccccc1` [gavestinel] (10 µM) had a morphology score in test [1] of 0.121. For the same molecule, in test [2], the SARS-CoV-2 infection rate is 108% (inactive).
`COc1cc2c(cc1OC)CC(=O)N(CCCN(C)C[C@H]1Cc3cc(OC)c(OC)cc31)CC2` [ivabradine] (10 µM): the morphology score in test [1] stood at 0.15. Also, in test [2], the SARS-CoV-2 infection rate is 112% (inactive).
Turning to `O=C(CCCCCN1C(=O)c2cccc3cccc(c23)C1=O)NO` [scriptaid] (10 µM), in test [1], the morphology score was -0.255. Also, the SARS-CoV-2 infection rate in test [2] is 120% (inactive).
In the case of `Cc1cccn2c(=O)c(/C=C(\C#N)c3nc4ccccc4s3)c(Oc3ccc(F)cc3)nc12` (10 µM), the morphology score in test [1] came to 0.0128. The SARS-CoV-2 infection rate in test [2] was 102% (inactive).
In test [1], `Cc1ccnc(NS(=O)(=O)c2ccc(N)cc2)n1` [sulfamerazine] (10 µM) gave a morphology score of 0.0324. The SARS-CoV-2 infection rate in test [2] was 108% (inactive).
Regarding `Clc1cccc(C(c2ccc3[nH]cnc3c2)n2ccnc2)c1` (stereo not drawn) [liarozole] (10 µM), the morphology score in test [1] was 0.138. In test [2], the SARS-CoV-2 infection rate was 98% (inactive).
On to `C=C1CC/C=C(\C)CC[C@@H]2[C@@H]1CC2(C)C` [g-caryophyllene] (10 µM), for which the morphology score in test [1] amounted to 0.0545. In addition, the SARS-CoV-2 infection rate in test [2] is 95% (inactive).
